Reference: PubChem BioAssay AID2842 (Southern Research Institute, 2010)
Among all 24,000 compounds or so, about 1,200 (5%) were called active. Roughly 2% stayed inconclusive and do not appear here. No rule for the calls is given here. These entries were drawn from the full list.

Test: Mycobacterium tuberculosis H37Rv growth inhibition, putative kinase inhibitor library, confirmatory dose response (AID 2842);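 as to inhibition: bacteria incubated one week before Alamar blue readout; 0% = bacteria only wells and 100% = bacteria with high antibiotic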
Settings: M. tuberculosis H37Rv growth inhibition; CC50: measured here: Vero cell cytotoxicity; inhibition: stronger effect = higher value
With Cc1nc2sc(C(N)=O)c(N)c2c(-c2ccccc2)c1C(=O)Nc1ccccc1 the inhibition was 1.79% (inactive). With CCOC(=O)c1cnc2ccc(OCC)cc2c1Nc1cccc(Cl)c1C the inhibition was -5.22% (inactive). For COc1ccc(-n2c(=O)[nH]cc(C(=O)Nc3ccc4c(c3)OCO4)c2=O)cc1OC, the inhibition was 1.59% (inactive). For Cc1ccccc1NC(=O)Cc1csc(NS(=O)(=O)c2ccc(Cl)cc2)n1, the inhibition was -5.2% (inactive). In the case of Cc1ccnc(NC(=O)NC2CC(=O)N(c3ccc(F)cc3)C2)c1 (centres undefined), the inhibition is reported as 11.3% (inactive). With CCOC(=O)c1oc2ccccc2c1NC(=O)c1ccc(F)c(F)c1 the inhibition was 3.18% (inactive). For CC1CCc2c(sc(NC(=O)c3ccc4ccccc4c3)c2C#N)C1 (centres undefined), the inhibition was 1.23% (inactive). In the case of CCCCCCCNC(=O)c1c(N)n(/N=C/c2ccco2)c2nc3ccccc3nc12, the inhibition is reported as -9.39% (inactive). For O=C(O)COc1ccccc1/C=C1/SC(=S)N(NC(=O)c2ccco2)C1=O, the inhibition was -1.98% (inactive). With CNC(=O)c1c(NC(=O)CC2SC(=O)NC2=O)sc2c1CCCC2 (centres undefined) the inhibition was -3.54% (inactive). For Cc1ccc(C(=O)Nc2cc(C)c3c(=O)oc4ccccc4c3n2)cc1[N+](=O)[O-], the inhibition was -2.97% (inactive). With O=C(CN1N=NC2C(=O)N(c3ccc(Cl)cc3)C(=O)C21)Nc1ccccc1Cl (centres undefined) the inhibition was 0.65% (inactive). In the case of COc1ccc(NC(=O)C2=C(C)Nc3ncnn3C2c2ccc(C#N)cc2)cc1 (centres undefined), the inhibition is reported as -1.94% (inactive). With COc1ccc(/C(O)=C2\C(=O)C(=O)N(CCCn3ccnc3)C2c2cccc(F)c2)cc1Cl (centres undefined) the inhibition was -11.8% (inactive). For O=C(CSc1nc2c(c(=O)n1-c1ccc(Cl)cc1)SCC2)Nc1ccc2c(c1)OCO2, the inhibition was -11.7% (inactive). With Cn1c(SCC(=O)N2CCOCC2)nnc1-c1c[nH]c2ccccc12 the inhibition was -12.7% (inactive). With O=C(Nc1nnc(-c2ccc(F)cc2)s1)c1ccccc1 the inhibition was 8.84% (inactive). With CCN1CCN(c2nc(Nc3ccc(OC)cc3)c3nccnc3n2)CC1 the inhibition was -0.8% (inactive). For CCc1ccc(NC(=O)CSc2nc(-c3cccs3)nc3c2c(=O)n(C)c(=O)n3C)cc1, the inhibition was -5.83% (inactive). For CCOc1ccc(C(=O)Nc2nnc(C34CC5CC(CC(C5)C3)C4)s2)cc1, the inhibition was 9.95% (inactive). For COc1ccc(CCNC(=O)C(=O)NCC(c2ccco2)N2CCc3ccccc32)cc1 (centres undefined), the inhibition was -2.72% (inactive). For CSc1ccc2nc(Nc3cc(C)ccc3C)sc2c1, the inhibition was 13.8% (inactive). For COc1cc(CN2CCNC(=O)C2CC(=O)O)cc(OC)c1 (centres undefined), the inhibition was -0.59% (inactive). With COCCOC(=O)C1=C(C)NC(=O)NC1c1ccc(OC)cc1 (centres undefined) the inhibition was -0.33% (inactive). In the case of COC(=O)c1ccc(CSc2nnc3[nH]c(=O)c(C)c(C)n23)o1, the inhibition is reported as -3.33% (inactive). For CC(=O)Nc1ccc(NC(=O)CSc2ccc(-c3ccc(Cl)cc3)nn2)cc1, the inhibition was 0% (inactive). With O=C(COc1ccccc1F)NC1CC(=O)N(c2ccc(Cl)cc2)C1 (centres undefined) the inhibition was 7.9% (inactive). In the case of CCOc1cccc2c1OC(c1cccnc1)N1N=C(c3cccc(O)c3)CC21 (centres undefined), the inhibition is reported as -10.5% (inactive). With O=C(CC1Nc2cccc3cccc(c23)NC1=O)Nc1ccc(F)cc1 (centres undefined) the inhibition was 27.5% (inactive). In the case of COc1ccc2nc(NC(=O)c3cc(-c4ccccc4)nc4ccccc34)sc2c1, the CC50 is reported as greater than 40 µg/mL and the inhibition is reported as 95.1% (inactive). With COc1cccc(C(=O)COC(=O)c2cc3cc(Br)cc(OC)c3oc2=O)c1 the inhibition was -0.935% (inactive). In the case of CCOC(=O)c1nn(-c2ccc(C)cc2)c(=O)cc1NCc1ccncc1, the inhibition is reported as -9.72% (inactive). In the case of COc1ccc(/C=C2\SC(=S)N(CCC(=O)Nc3nccs3)C2=O)cc1OC, the inhibition is reported as -4.88% (inactive). With COc1ccccc1N1C(=O)N(c2cccc([N+](=O)[O-])c2)C2CS(=O)(=O)CC21 (centres undefined) the inhibition was -5.59% (inactive). For CCS(=O)(=O)c1ccccc1C(=O)Nc1sc2c(c1C(N)=O)CCC(C)C2 (centres undefined), the inhibition was -17.6% (inactive). For O=C(Nc1ccc(F)cc1)c1cn(Cc2ccccc2)cc2c(=O)n(-c3ccccc3)nc1-2, the inhibition was -8.1% (inactive). With O=C(CCCc1ccccc1)Nc1c(C(=O)Nc2ccc3c(c2)OCO3)oc2ccccc12 the inhibition was -0.74% (inactive). For Fc1ccc2nc(Nc3nnc(-c4cccs4)o3)sc2c1, the inhibition was 36% (inactive). With COc1cccc(-c2nc(C(N)=O)c3[nH]c(=O)n(-c4ccccc4F)c3n2)c1 the inhibition was -10.4% (inactive). For Cc1ccc(NC(=O)c2oc3ccccc3c2NC(=O)c2ccc([N+](=O)[O-])cc2)cc1, the inhibition was 3.31% (inactive). With COc1ccc2cc(CCNC(=O)c3ccccc3OC)c(=O)[nH]c2c1 the inhibition was 5.57% (inactive). In the case of Cc1c(C(=O)O)c2cc(O)ccc2n1C, the inhibition is reported as 12.9% (inactive). With O=C(CN1C(=O)CCC1=O)Nc1nc(-c2ccc(Cl)c(Cl)c2)cs1 the inhibition was 0.41% (inactive). With COc1ccc(Cl)cc1NC(=O)CSc1nnc(CCC(=O)O)c(=O)n1N the inhibition was -10.7% (inactive). For O=C(Nc1nc2c(s1)CCCC2)c1coc2ccccc2c1=O, the inhibition was -2.85% (inactive). In the case of O=C(NCc1ccc2[nH]c3c(c2c1)CCCC3)Nc1ccccc1, the inhibition is reported as 62.6% (inactive). For COc1ccc(Nc2ncnc(N)c2[N+](=O)[O-])c(OC)c1, the inhibition was 0.53% (inactive). For Cc1ccc(-c2csc(Nc3ccc(O)c(C(=O)O)c3)n2)cc1, the inhibition was -6.04% (inactive).
